Data from PubChem BioAssay (EPA / NIEHS).
Calls of active or inactive are those of the source. The calls were made as follows: active = hit-call score of the fitted dose curve at least 0.9, where 1 is the maximum; inactive = score below 0.9.

Assays:
Conditions in all cases: mRNA level, 48 h; actives raise or lower the signal
[1] = read-out: Bcl-2 (BID) gene, BID (gene 637); assay: LTEA_HepaRG_BID: Life Technologies and Expression Analysis (LTEA) Assay for Bcl-2 (BID) gene using HepaRG (AID 2283476)
Outline: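 Gain or loss of BID expression is fitted relative to 0.5% DMSO vehicle. Human HepaRG liver cells received a 48 h chemical exposure over an eight-point concentration range.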

Caspase-3 (Homo sapiens) = Caspase-3 (Homo sapiens) (UniProt P42574); assay: LTEA_HepaRG_CASP3: Life Technologies and Expression Analysis (LTEA) Assay for cysteine-aspartic acid protease (CASP3) using HepaRG (AID 2283477)
Outline: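 Transcript-level assay: CASP3 mRNA in human HepaRG after 48 h treatment, eight half-log concentrations from 100 uM in 0.5% DMSO, quantified by qRT-PCR.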

[2] = read-out: Cytochrome P450 (CYP24A1), CYP24A1 (gene 1591); assay: LTEA_HepaRG_CYP24A1: Life Technologies and Expression Analysis (LTEA) Assay for Cytochrome P450 (CYP24A1) using HepaRG (AID 2283478)
Outline: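 Gene expression of CYP24A1 by TaqMan qRT-PCR in HepaRG after 48 h treatment, highest concentration 100 uM; activity fitted in both directions relative to DMSO vehicle.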

[3] = read-out: Cytochrome P450 (CYP1A2), CYP1A2 (gene 1544); assay: LTEA_HepaRG_CYP1A2: Life Technologies and Expression Analysis (LTEA) Assay for Cytochrome P450 (CYP1A2) using HepaRG (AID 2283479)
Outline: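 In duplicate wells, HepaRG cultures maintained in 0.5% DMSO were treated 48 h across an 8-point, half-log series topping at 100 uM; phenobarbital (1 mM) served as induction control. Expression was read by qRT-PCR.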

[4] = read-out: cysteine-aspartic acid protease (CASP8), CASP8 (gene 841); assay: LTEA_HepaRG_CASP8: Life Technologies and Expression Analysis (LTEA) Assay for cysteine-aspartic acid protease (CASP8) using HepaRG (AID 2283480)
Outline: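 Differentiated HepaRG cells in serum-free induction medium, 48 h exposure, eight-point half-log series from 100 uM in 0.5% DMSO, duplicates. CASP8 mRNA by qRT-PCR, normalized to ACTB, GAPDH, POLR2A; bidirectional fit versus DMSO.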

[5] = read-out: Cytochrome P450 (CYP2B6), CYP2B6 (gene 1555); assay: LTEA_HepaRG_CYP2B6: Life Technologies and Expression Analysis (LTEA) Assay for Cytochrome P450 (CYP2B6) using HepaRG (AID 2283481)
Outline: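 Human HepaRG, 48 h dosing, 0.5% DMSO vehicle, top dose 100 uM. CYP2B6 transcript by qRT-PCR, housekeeping-normalized, bidirectional curve fit.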

[6] = read-out: Cytochrome P450 2C19 (Homo sapiens) (UniProt P33261); assay: LTEA_HepaRG_CYP2C19: Life Technologies and Expression Analysis (LTEA) Assay for CYP2C19 using HepaRG (AID 2283482)
Outline: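 Endpoint: CYP2C19 mRNA change, bidirectional fit vs 0.5% DMSO. Cells: HepaRG, 48 h exposure, eight-point series topping at 100 uM. Quantitation: qRT-PCR normalized to ACTB, GAPDH, POLR2A.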

CYP2C9 (gene 1559) = assay: LTEA_HepaRG_CYP2C9: Life Technologies and Expression Analysis (LTEA) Assay for CYP2C9 using HepaRG (AID 2283484)
Outline: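 Differentiated human HepaRG cells in serum-free induction medium were exposed 48 h to chemicals in 8-point half-log series from 100 uM (0.5% DMSO), in duplicate. CYP2C9 mRNA was measured by qRT-PCR, normalized to ACTB/GAPDH/POLR2A, with bidirectional fitting versus DMSO.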

CYP2E1 (gene 1571) = assay: LTEA_HepaRG_CYP2E1: Life Technologies and Expression Analysis (LTEA) Assay for CYP2E1 using HepaRG (AID 2283485)
Outline: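 Differentiated HepaRG cells were treated in duplicate for 48 h with chemicals in 0.5% DMSO, from 100 uM downward in half-log dilutions. RNA was then analysed by qRT-PCR for CYP2E1 induction or loss.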

CYP4A11 (gene 1579) = assay: LTEA_HepaRG_CYP4A11: Life Technologies and Expression Analysis (LTEA) Assay for CYP4A11 using HepaRG (AID 2283486)
Outline: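 Human hepatic HepaRG cultures receive duplicate 48 h exposures across a concentration-response series topping at 100 uM. Expression changes in CYP4A11 are measured by qRT-PCR relative to DMSO controls.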

[7] = read-out: DNA damage-inducible transcript 3 (DDIT3), DDIT3 (gene 1649); assay: LTEA_HepaRG_DDIT3: Life Technologies and Expression Analysis (LTEA) Assay for DNA damage-inducible transcript 3 (DDIT3) using HepaRG (AID 2283488)
Outline: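 Changes in DDIT3 transcript, in either direction relative to 0.5% DMSO vehicle, were quantified by TaqMan qRT-PCR after 48 h chemical exposure of HepaRG cells at 8 concentrations, maximum 100 uM.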

[8] = read-out: Pro-epidermal growth factor (Homo sapiens) (UniProt P01133); assay: LTEA_HepaRG_EGF: Life Technologies and Expression Analysis (LTEA) Assay for Epidermal growth factor (EGF) using HepaRG (AID 2283489)
Outline: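 Concentration-response mRNA assay: HepaRG cells dosed 48 h (max 100 uM, 0.5% DMSO), EGF measured by qRT-PCR and normalized to ACTB/GAPDH/POLR2A.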

[9] = read-out: Early growth response protein 1 (EGR1) transcription factor, EGR1 (gene 1958); assay: LTEA_HepaRG_EGR1: Life Technologies and Expression Analysis (LTEA) Assay for Early growth response protein 1 (EGR1) transcription factor using HepaRG (AID 2283490)
Outline: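 Differentiated HepaRG cells in serum-free induction medium exposed 48 hours, duplicate, to 8 half-log concentrations up to 100 uM in 0.5% DMSO. EGR1 mRNA measured by TaqMan qRT-PCR, normalized to ACTB, GAPDH, POLR2A; bidirectional fit versus DMSO.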

[10] = read-out: Ezrin (EZR), EZR (gene 7430); assay: LTEA_HepaRG_EZR: Life Technologies and Expression Analysis (LTEA) Assay for Ezrin (EZR) using HepaRG (AID 2283491)
Outline: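 EZR transcript levels came from Fluidigm qRT-PCR and were normalized to three housekeeping genes after 48 h chemical exposure of HepaRG cells. Dosing used an 8-point half-log series with a 100 uM top concentration in 0.5% DMSO, tested in duplicate; both directions were fitted versus vehicle.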

[11] = read-out: Cytochrome P450 3A7 (Homo sapiens) (UniProt P24462); assay: LTEA_HepaRG_CYP3A7: Life Technologies and Expression Analysis (LTEA) Assay for CYP3A7 using HepaRG (AID 2283492)
Outline: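 qRT-PCR of CYP3A7 in HepaRG lysates after 48 h treatment; concentration-response (8 points, max 100 uM) analysed bidirectionally relative to 0.5% DMSO controls.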

CYP3A5 (gene 1577) = assay: LTEA_HepaRG_CYP3A5: Life Technologies and Expression Analysis (LTEA) Assay for CYP3A5 using HepaRG (AID 2283493)
Outline: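 mRNA induction or loss of CYP3A5 assessed in HepaRG after 48 h dosing, 100 uM top concentration, duplicate wells; TaqMan qRT-PCR with ACTB, GAPDH, POLR2A normalization; 0.5% DMSO as negative control.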

[12] = read-out: Fatty Acid-Binding Protein 1 (FABP1), FABP1 (gene 2168); assay: LTEA_HepaRG_FABP1: Life Technologies and Expression Analysis (LTEA) Assay for Fatty Acid-Binding Protein 1 (FABP1) using HepaRG (AID 2283494)
Outline: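 Differentiated human HepaRG cells exposed 48 h in serum-free induction medium to eight half-log concentrations up to 100 uM (0.5% DMSO), duplicate. FABP1 mRNA by qRT-PCR, normalised to ACTB, GAPDH, POLR2A; bidirectional fitting against DMSO.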

[13] = read-out: Cytochrome P450 4A22 (Homo sapiens) (UniProt Q5TCH4); assay: LTEA_HepaRG_CYP4A22: Life Technologies and Expression Analysis (LTEA) Assay for Cytochrome P450 4A22 (CYP4A22) using HepaRG (AID 2283495)
Outline: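 Concentration-response (8 points, max 100 uM, 0.5% DMSO) in human HepaRG liver cells after 48 h exposure. CYP4A22 mRNA by TaqMan qRT-PCR with housekeeping-gene normalization.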

CYP2C8 (gene 1558) = assay: LTEA_HepaRG_CYP2C8: Life Technologies and Expression Analysis (LTEA) Assay for CYP2C8 using HepaRG (AID 2283483)
Outline: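 Differentiated HepaRG cells in serum-free induction medium exposed 48 h in duplicate to 8 half-log concentrations from 100 uM in 0.5% DMSO. CYP2C8 mRNA by qRT-PCR normalized to ACTB, GAPDH, POLR2A; bidirectional fit versus DMSO.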

[14] = read-out: Cytochrome P450 3A4 (Homo sapiens) (UniProt P08684); assay: LTEA_HepaRG_CYP3A4: Life Technologies and Expression Analysis (LTEA) Assay for CYP3A4 using HepaRG (AID 2283487)
Outline: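 Differentiated HepaRG cells, plated 48 h, then dosed 48 h in serum-free induction medium with 0.5% DMSO, 8 half-log concentrations up to 100 uM, duplicate. CYP3A4 mRNA by qRT-PCR, normalized to ACTB/GAPDH/POLR2A; bidirectional fit versus DMSO.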

Cytochrome P450 2C19 (Homo sapiens), sequence (P33261 whole entry, looked up): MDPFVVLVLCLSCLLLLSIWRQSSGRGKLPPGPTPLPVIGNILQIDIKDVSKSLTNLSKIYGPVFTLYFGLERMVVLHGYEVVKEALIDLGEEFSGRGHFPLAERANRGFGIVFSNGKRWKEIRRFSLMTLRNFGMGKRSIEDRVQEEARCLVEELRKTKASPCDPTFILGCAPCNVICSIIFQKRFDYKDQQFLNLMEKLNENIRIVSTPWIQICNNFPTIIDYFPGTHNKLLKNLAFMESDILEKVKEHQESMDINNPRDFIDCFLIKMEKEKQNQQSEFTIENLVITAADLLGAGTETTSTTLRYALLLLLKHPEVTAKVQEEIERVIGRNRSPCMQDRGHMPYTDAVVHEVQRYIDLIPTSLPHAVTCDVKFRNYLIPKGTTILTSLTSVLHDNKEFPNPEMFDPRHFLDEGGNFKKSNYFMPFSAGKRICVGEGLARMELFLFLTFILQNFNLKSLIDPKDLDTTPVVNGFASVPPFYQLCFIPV
Caspase-3 (Homo sapiens), sequence (P42574 whole entry, looked up): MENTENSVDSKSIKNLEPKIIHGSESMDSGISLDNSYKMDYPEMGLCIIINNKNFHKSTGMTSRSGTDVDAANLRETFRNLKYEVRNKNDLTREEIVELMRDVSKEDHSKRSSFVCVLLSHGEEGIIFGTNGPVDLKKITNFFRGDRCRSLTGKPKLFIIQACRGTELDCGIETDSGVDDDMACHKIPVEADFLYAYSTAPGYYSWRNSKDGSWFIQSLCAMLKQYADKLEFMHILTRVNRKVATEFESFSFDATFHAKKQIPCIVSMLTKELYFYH
Cytochrome P450 3A7 (Homo sapiens), sequence (P24462 whole entry, looked up): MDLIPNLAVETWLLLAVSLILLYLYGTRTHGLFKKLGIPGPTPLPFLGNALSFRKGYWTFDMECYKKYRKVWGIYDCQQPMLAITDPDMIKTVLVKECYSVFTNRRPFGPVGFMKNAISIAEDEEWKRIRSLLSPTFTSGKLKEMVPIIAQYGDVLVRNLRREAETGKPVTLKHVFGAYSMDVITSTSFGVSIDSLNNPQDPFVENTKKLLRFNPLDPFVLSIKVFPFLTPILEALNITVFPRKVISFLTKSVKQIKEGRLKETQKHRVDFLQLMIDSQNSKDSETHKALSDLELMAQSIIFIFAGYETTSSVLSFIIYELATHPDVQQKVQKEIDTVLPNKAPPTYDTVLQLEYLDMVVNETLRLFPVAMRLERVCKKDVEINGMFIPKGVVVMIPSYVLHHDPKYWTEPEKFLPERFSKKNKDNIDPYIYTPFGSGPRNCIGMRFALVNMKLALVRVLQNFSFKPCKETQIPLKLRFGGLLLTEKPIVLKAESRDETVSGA
Cytochrome P450 3A4 (Homo sapiens), sequence (P08684 whole entry, looked up): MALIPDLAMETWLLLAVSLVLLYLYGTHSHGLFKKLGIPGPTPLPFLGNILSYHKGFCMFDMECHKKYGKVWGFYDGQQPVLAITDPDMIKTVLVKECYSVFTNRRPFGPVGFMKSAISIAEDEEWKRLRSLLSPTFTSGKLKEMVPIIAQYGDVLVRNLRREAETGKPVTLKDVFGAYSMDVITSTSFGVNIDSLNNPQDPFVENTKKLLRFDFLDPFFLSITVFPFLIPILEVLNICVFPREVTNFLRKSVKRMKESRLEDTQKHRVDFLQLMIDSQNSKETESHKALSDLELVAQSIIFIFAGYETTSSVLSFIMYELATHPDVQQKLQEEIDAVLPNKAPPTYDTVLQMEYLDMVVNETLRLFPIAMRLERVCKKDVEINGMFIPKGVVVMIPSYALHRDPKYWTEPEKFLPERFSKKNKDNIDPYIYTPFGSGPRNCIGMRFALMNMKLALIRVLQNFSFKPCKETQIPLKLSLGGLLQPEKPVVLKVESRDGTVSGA

CCSC(=O)N(CC)C1CCCCC1
outcome [1]: inactive | outcome (Caspase-3 (Homo sapiens)): inactive | outcome [2]: inactive | outcome [3]: inactive | outcome [4]: inactive | AC50 [5]: 32.9 µM (active) | outcome [6]: inactive | outcome (CYP2C9 (gene 1559)): inactive | outcome (CYP2E1 (gene 1571)): inactive | outcome (CYP4A11 (gene 1579)): inactive | outcome [7]: inactive | outcome [8]: inactive | outcome [9]: inactive | outcome [10]: inactive | outcome [11]: inactive | outcome (CYP3A5 (gene 1577)): inactive | outcome [12]: inactive | outcome [13]: inactive

O=C(N[C@H]1CN2CCC1CC2)c1cc2ccoc2cn1
outcome [1]: inactive | outcome (Caspase-3 (Homo sapiens)): inactive | outcome [2]: inactive | AC50 [3]: 50 µM (active) | outcome [4]: inactive | AC50 [5]: 50 µM (active) | outcome [6]: inactive | outcome (CYP2C8 (gene 1558)): inactive | outcome (CYP2C9 (gene 1559)): inactive | outcome (CYP2E1 (gene 1571)): inactive | outcome (CYP4A11 (gene 1579)): inactive | outcome [7]: inactive | outcome [8]: inactive | outcome [9]: inactive | outcome [10]: inactive | outcome [11]: inactive | outcome (CYP3A5 (gene 1577)): inactive | outcome [12]: inactive | outcome [13]: inactive

c1ccc(-c2ccccc2)cc1
outcome [1]: inactive | outcome (Caspase-3 (Homo sapiens)): inactive | outcome [2]: inactive | outcome [3]: inactive | outcome [4]: inactive | outcome [5]: inactive | outcome [6]: inactive | outcome (CYP2C8 (gene 1558)): inactive | outcome (CYP2C9 (gene 1559)): inactive | outcome (CYP2E1 (gene 1571)): inactive | outcome (CYP4A11 (gene 1579)): inactive | outcome [7]: inactive | outcome [9]: inactive | outcome [10]: inactive | outcome [11]: inactive | outcome (CYP3A5 (gene 1577)): inactive | outcome [12]: inactive

Clc1ccc(C(c2ccccc2Cl)C(Cl)(Cl)Cl)cc1 (stereo not given)
outcome [1]: inactive | outcome (Caspase-3 (Homo sapiens)): inactive | outcome [3]: inactive | outcome [4]: inactive | AC50 [5]: 0.213 µM (active) | AC50 [6]: 1.76 µM (active) | AC50 (CYP2C8 (gene 1558)): 0.794 µM (active) | outcome (CYP2C9 (gene 1559)): inactive | AC50 (CYP2E1 (gene 1571)): 39.8 µM (active) | AC50 (CYP4A11 (gene 1579)): 40.7 µM (active) | AC50 [14]: 2.46 µM (active) | AC50 [7]: 74.6 µM (active) | outcome [8]: inactive | AC50 [9]: 11.9 µM (active) | outcome [10]: inactive | AC50 [11]: 0.41 µM (active) | outcome (CYP3A5 (gene 1577)): inactive | AC50 [12]: 33.9 µM (active)

O=C(O)C(F)(F)C(F)(F)C(F)(F)C(F)(F)C(F)(F)C(F)(F)C(F)(F)C(F)(F)C(F)(F)F
AC50 [1]: 90.6 µM (active) | AC50 (Caspase-3 (Homo sapiens)): 82.5 µM (active) | AC50 [3]: 22.2 µM (active) | AC50 [4]: 86 µM (active) | AC50 [5]: 80.1 µM (active) | AC50 [6]: 81.1 µM (active) | AC50 (CYP2C8 (gene 1558)): 76.6 µM (active) | AC50 (CYP2C9 (gene 1559)): 74.2 µM (active) | AC50 (CYP2E1 (gene 1571)): 25.4 µM (active) | AC50 (CYP4A11 (gene 1579)): 81.5 µM (active) | AC50 [14]: 75.8 µM (active) | AC50 [7]: 17 µM (active) | AC50 [8]: 76.1 µM (active) | outcome [9]: inactive | AC50 [10]: 11.5 µM (active) | AC50 [11]: 80.3 µM (active) | AC50 (CYP3A5 (gene 1577)): 94.1 µM (active) | AC50 [12]: 33.7 µM (active) | AC50 [13]: 79.7 µM (active)

Cc1cc(O)ccc1Cl
outcome [1]: inactive | outcome (Caspase-3 (Homo sapiens)): inactive | outcome [2]: inactive | outcome [3]: inactive | outcome [4]: inactive | outcome [5]: inactive | outcome [6]: inactive | outcome (CYP2C8 (gene 1558)): inactive | outcome (CYP2C9 (gene 1559)): inactive | outcome (CYP2E1 (gene 1571)): inactive | outcome (CYP4A11 (gene 1579)): inactive | outcome [7]: inactive | outcome [8]: inactive | outcome [9]: inactive | outcome [10]: inactive | outcome [11]: inactive | outcome (CYP3A5 (gene 1577)): inactive | outcome [12]: inactive | outcome [13]: inactive
